# Measured values from ChEMBL document CHEMBL5606460, “ASAP - DENV-2 NS2B-NS3 protease fluorescence single point” (2024).
# Out of some 2,000 compounds screened, about 110 (5.5%) showed an effect of 50% or more. This excerpt belongs to a sample that is enriched for strong results.
# Target: Genome polyprotein (dengue virus type 2) (UniProt P29990)
# [1] = Thailand/16681/1984, Concentration 25.0 uM, Number of replicates 1.0
smiles,measurement,setting,value
CNC(=O)c1cc(Cl)ccc1NS(=O)(=O)c1ccc(C(=O)N(C)C)cc1,inhibition,"Thailand/16681/1984, Concentration 49.5 uM, Number of replicates 2.0, Standard deviation 0.43931539952348436 %",-0.006%
same,inhibition,"Thailand/16681/1984, Concentration 99.01 uM, Number of replicates 2.0, Standard deviation 1.0448066347124485 %",1.16%
same,inhibition,"Thailand/16681/1984, Concentration 198.0 uM, Number of replicates 2.0, Standard deviation 2.436767925477247 %",5.4%
O=Cc1ccc(N2CCC(C(=O)N3CCN(c4ccc(F)cc4F)CC3)CC2)cc1,inhibition,[1],11.4%
CC[C@H]1CCN(C(=O)c2cc(Cl)ccc2NS(=O)(=O)c2ccc(Oc3ccccc3Cl)cc2)C1,inhibition,"Thailand/16681/1984, Concentration 49.5 uM, Number of replicates 2.0, Standard deviation 0.47789805764320614 %",46.7%
same,inhibition,"Thailand/16681/1984, Concentration 99.01 uM, Number of replicates 2.0, Standard deviation 0.11836183761011393 %",61.8%
same,inhibition,"Thailand/16681/1984, Concentration 198.0 uM, Number of replicates 2.0, Standard deviation 0.034704726588234404 %",73.4%
CNC(=O)[C@H]1CCCN(S(=O)(=O)c2ccc(Oc3ccccc3Cl)cc2)C1,inhibition,"Thailand/16681/1984, Concentration 49.5 uM, Number of replicates 2.0, Standard deviation 1.3425926640552597 %",-1.55%
same,inhibition,"Thailand/16681/1984, Concentration 99.01 uM, Number of replicates 2.0, Standard deviation 1.1232771440198652 %",0.94%
same,inhibition,"Thailand/16681/1984, Concentration 198.0 uM, Number of replicates 2.0, Standard deviation 1.8999403128335026 %",2.72%
O=C(c1cc(Cl)ccc1NS(=O)(=O)c1ccc(Oc2ccccc2Cl)cc1)N1CC[C@H](CO)C1,inhibition,"Thailand/16681/1984, Concentration 49.5 uM, Number of replicates 2.0, Standard deviation 1.1631525408138252 %",2.87%
same,inhibition,"Thailand/16681/1984, Concentration 99.01 uM, Number of replicates 2.0, Standard deviation 1.2459174873464263 %",43.6%
same,inhibition,"Thailand/16681/1984, Concentration 198.0 uM, Number of replicates 2.0, Standard deviation 0.07742612093802895 %",97.8%
CNC(=O)C[C@H]1CCCN1S(=O)(=O)c1ccc(Oc2ccccc2Cl)cc1,inhibition,"Thailand/16681/1984, Concentration 49.5 uM, Number of replicates 2.0, Standard deviation 0.32757728686835763 %",-0.145%
same,inhibition,"Thailand/16681/1984, Concentration 99.01 uM, Number of replicates 2.0, Standard deviation 1.5700018436077314 %",1.46%
same,inhibition,"Thailand/16681/1984, Concentration 198.0 uM, Number of replicates 2.0, Standard deviation 0.26515981673573996 %",3.55%
CNC(=O)[C@H]1CCN(S(=O)(=O)c2ccc(Oc3ccccc3Cl)cc2)C1,inhibition,"Thailand/16681/1984, Concentration 49.5 uM, Number of replicates 2.0, Standard deviation 0.2326651022960228 %",-2.7%
same,inhibition,"Thailand/16681/1984, Concentration 99.01 uM, Number of replicates 2.0, Standard deviation 1.0727392899756494 %",-1.81%
same,inhibition,"Thailand/16681/1984, Concentration 198.0 uM, Number of replicates 2.0, Standard deviation 0.8124211767562954 %",0.204%
O=C(c1cc(Cl)ccc1NS(=O)(=O)c1ccc(Oc2ccccc2Cl)cc1)N1CCC[C@@H]1CO,inhibition,"Thailand/16681/1984, Concentration 49.5 uM, Number of replicates 2.0, Standard deviation 0.383564644131335 %",17.2%
same,inhibition,"Thailand/16681/1984, Concentration 99.01 uM, Number of replicates 2.0, Standard deviation 0.18466388793957156 %",85.5%
same,inhibition,"Thailand/16681/1984, Concentration 198.0 uM, Number of replicates 2.0, Standard deviation 0.022248141217142654 %",93.6%
CNC(=O)C[C@H]1CCCCN1S(=O)(=O)c1ccc(Oc2ccccc2Cl)cc1,inhibition,"Thailand/16681/1984, Concentration 49.5 uM, Number of replicates 2.0, Standard deviation 0.6403061336392061 %",-1.92%
same,inhibition,"Thailand/16681/1984, Concentration 99.01 uM, Number of replicates 2.0, Standard deviation 0.5926288072768489 %",-0.478%
same,inhibition,"Thailand/16681/1984, Concentration 198.0 uM, Number of replicates 2.0, Standard deviation 0.4290957159902598 %",1.47%
O=Cc1ccc(N2CCC(C(=O)Nc3c(F)cc(F)cc3[N+](=O)[O-])CC2)cc1,inhibition,[1],15.2%
Cc1cc(C(N)=O)c2cccc(Cl)c2n1,inhibition,"Thailand/16681/1984, Concentration 49.95 uM, Number of replicates 2.0, Standard deviation 7.126306314460823 %",-2.36%
same,inhibition,"Thailand/16681/1984, Concentration 99.9 uM, Number of replicates 2.0, Standard deviation 6.288884680839078 %",0.295%
O=Cc1ccc(N2CCC(C(=O)N3CCN(C(=O)OCc4ccccc4)CC3)CC2)cc1,inhibition,[1],11.5%
CC(C)COc1ccc(CNC(=O)C2CCN(c3ccc(C=O)cc3)CC2)cc1,inhibition,[1],2.46%
COC(=O)c1c[nH]c(-c2ccccc2C(=O)Nc2cnn(C)c2)c1,inhibition,"Thailand/16681/1984, Concentration 49.5 uM, Number of replicates 2.0, Standard deviation 4.6959836114984075 %",-3.99%
same,inhibition,"Thailand/16681/1984, Concentration 99.01 uM, Number of replicates 2.0, Standard deviation 3.634509710514387 %",-4.57%
same,inhibition,"Thailand/16681/1984, Concentration 198.0 uM, Number of replicates 2.0, Standard deviation 4.5675250537856 %",-3.67%
CCCN(C[C@H](O)COc1ccccc1C(=O)CCc1ccccc1)C(=O)C1CCN(c2ccc(C=O)cc2)CC1,inhibition,[1],15.7%
Cc1cc(CO)c2cccc(Cc3ccccc3C(=O)N3CC[C@@H](CO)C3)c2n1,inhibition,"Thailand/16681/1984, Concentration 49.95 uM, Number of replicates 2.0, Standard deviation 0.1537915321395842 %",-0.863%
same,inhibition,"Thailand/16681/1984, Concentration 99.9 uM, Number of replicates 2.0, Standard deviation 0.5490500301245094 %",3.93%
Cc1cc(CO)c2cccc(Cc3cccc(C(=O)N4CC[C@@H](CO)C4)c3)c2n1,inhibition,"Thailand/16681/1984, Concentration 49.95 uM, Number of replicates 2.0, Standard deviation 1.5846275376108605 %",1.42%
same,inhibition,"Thailand/16681/1984, Concentration 99.9 uM, Number of replicates 2.0, Standard deviation 0.9371220268229934 %",23.4%
Cc1cc(CO)c2cccc(Cc3ccccc3C(=O)N3CCC(CN)CC3)c2n1,inhibition,"Thailand/16681/1984, Concentration 49.95 uM, Number of replicates 2.0, Standard deviation 7.669453256982897 %",67%
same,inhibition,"Thailand/16681/1984, Concentration 99.9 uM, Number of replicates 2.0, Standard deviation 4.997502207892192 %",86.3%
Cc1cc(CO)c2cccc(Cc3ccccc3C(=O)N3CCC(C(=O)O)CC3)c2n1,inhibition,"Thailand/16681/1984, Concentration 49.95 uM, Number of replicates 2.0, Standard deviation 0.622352552136526 %",0.457%
same,inhibition,"Thailand/16681/1984, Concentration 99.9 uM, Number of replicates 2.0, Standard deviation 0.7955477281018075 %",4.68%
Cc1cc(CO)c2cccc(Cc3cccc(C(=O)N4CCC(C(=O)O)CC4)c3)c2n1,inhibition,"Thailand/16681/1984, Concentration 49.95 uM, Number of replicates 2.0, Standard deviation 0.11067239798039237 %",-0.531%
same,inhibition,"Thailand/16681/1984, Concentration 99.9 uM, Number of replicates 2.0, Standard deviation 0.04599367566818035 %",2.3%
Cc1cc(CO)c2cccc(Cc3cccc(C(=O)N4CCC(CN)CC4)c3)c2n1,inhibition,"Thailand/16681/1984, Concentration 49.95 uM, Number of replicates 2.0, Standard deviation 0.03521723226612688 %",98.6%
same,inhibition,"Thailand/16681/1984, Concentration 99.9 uM, Number of replicates 2.0, Standard deviation 0.007908771829372243 %",98.5%
